Results reported in PubChem BioAssay (EPA / NIEHS).
Calls of active or inactive are those of the source. Rule for the calls: active = hit-call score of the fitted dose curve at least 0.9, where 1 is the maximum; inactive = score below 0.9.

Columns and labels:
[1] = ATG_EGR_CIS: Attagene CIS-FACTORIAL HepG2 Assay for human Early Growth Response 1 (EGR1) (AID 2282938); conditions: HepG2 Attagene CIS-FACTORIAL EGR reporter mRNA; actives raise or lower the signal
Procedure, shortened: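 HepG2 cells transiently transfected with cis-element-driven multiplexed reporter units, dosed for 24 h. EGR1-element reporter mRNA quantified by RT-PCR, 6-FAM labelling, HpaI digestion and capillary electrophoresis; bidirectional fit versus DMSO.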

[2] = ATG_M_19_CIS: Attagene CIS-FACTORIAL HepG2 Assay for M19 Transcription Factor (Internal Marker) (AID 2282939); conditions: HepG2 Attagene CIS-FACTORIAL M19 internal marker reporter; actives raise or lower the signal
Procedure, shortened: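 Chemical-treated HepG2 (24 h) with MRTU constructs; reporter transcripts detected by fluorescent RT-PCR fragment analysis on capillary electrophoresis. Internal background marker, DMSO as baseline.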

[3] = ATG_ERE_CIS: Attagene CIS-FACTORIAL HepG2 Assay for Estrogen Response Element (ERE) (AID 2282940); conditions: HepG2 ERE cis-reporter, Attagene RNA transcript; actives raise or lower the signal
Procedure, shortened: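 Human liver cells (HepG2) bearing transiently transfected, promoter-regulated reporter units were exposed 24 h. Reporter mRNA induction was detected by capillary electrophoresis of labelled RT-PCR products and fitted bidirectionally to DMSO.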

[4] = ATG_Ets_CIS: Attagene CIS-FACTORIAL HepG2 Assay for human Erythroblast Transformation Specific (ETS) (AID 2282941); conditions: HepG2 ETS cis-reporter transcription, actives raise or lower the signal
Procedure, shortened: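 Cis-regulated reporter mRNA induction in HepG2 (transient transfection), 24 h exposure, RT-PCR plus capillary electrophoresis detection; DMSO serves as negative control and baseline.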

[5] = target: Hepatocyte nuclear factor 3-beta (Homo sapiens) (UniProt Q9Y261); assay: ATG_FoxA2_CIS: Attagene CIS-FACTORIAL HepG2 Assay for human Forkhead box A2 (FOXA2) (AID 2282942); conditions: HepG2 cis-reporter transcription factor activity, 24 h; actives raise or lower the signal
Sequence of Hepatocyte nuclear factor 3-beta (Homo sapiens) (Q9Y261 whole entry, looked up): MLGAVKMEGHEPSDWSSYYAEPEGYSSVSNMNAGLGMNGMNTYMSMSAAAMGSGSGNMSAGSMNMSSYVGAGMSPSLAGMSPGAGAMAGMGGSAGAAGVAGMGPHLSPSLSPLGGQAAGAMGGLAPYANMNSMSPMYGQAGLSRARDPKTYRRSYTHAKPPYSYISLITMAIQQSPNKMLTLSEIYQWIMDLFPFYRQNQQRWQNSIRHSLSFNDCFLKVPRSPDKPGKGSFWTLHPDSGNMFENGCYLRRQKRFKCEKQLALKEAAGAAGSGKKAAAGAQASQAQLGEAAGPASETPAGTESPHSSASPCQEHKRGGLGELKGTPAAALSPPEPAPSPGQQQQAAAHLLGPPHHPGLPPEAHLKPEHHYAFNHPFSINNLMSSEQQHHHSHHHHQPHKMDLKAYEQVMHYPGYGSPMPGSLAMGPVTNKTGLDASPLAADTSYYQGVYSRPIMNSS
Procedure, shortened: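 HepG2 transiently transfected with a multiplexed cis-promoter reporter library read endogenous FOXA2 activity. After 24 h compound exposure, reporter mRNA was quantified by RT-PCR, HpaI digestion and capillary electrophoresis. Bidirectional fit against DMSO.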

[6] = ATG_FoxO_CIS: Attagene CIS-FACTORIAL HepG2 Assay for human Forkhead box O (FoxO) (AID 2282943); conditions: HepG2 Attagene cis-reporter, FoxO element, mRNA; actives raise or lower the signal
Procedure, shortened: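 24 h chemical exposure, HepG2 with transient cis-MRTU transfection. RNA extraction, oligo(dT) RT, reporter-specific PCR, primer-extension labelling, HpaI digestion, CE fragment analysis; bidirectional fit, DMSO baseline.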

[7] = ATG_GATA_CIS: Attagene CIS-FACTORIAL HepG2 Assay for human GATA Binding Protein (AID 2282944); conditions: HepG2 GATA cis-element reporter, Attagene multiplex mRNA; actives raise or lower the signal
Procedure, shortened: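 Transfected cis-reporter HepG2 cells were treated with chemicals for 24 hours. Total RNA was then converted to cDNA, amplified with reporter-specific primers and analysed by fluorescent capillary electrophoresis, using DMSO-treated wells as baseline.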

[8] = ATG_GLI_CIS: Attagene CIS-FACTORIAL HepG2 Assay for human Zinc Finger Protein GLI1 (AID 2282945); conditions: HepG2, Attagene cis-factorial reporter mRNA, GLI element; actives raise or lower the signal
Procedure, shortened: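 HepG2 cells transiently transfected with cis-promoter multiplexed reporter units report endogenous transcription factor activity. After 24 h chemical exposure, reporter mRNA was quantified by RT-PCR, 6-FAM labelling, HpaI digestion and capillary electrophoresis, with bidirectional fitting against DMSO.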

[9] = target: Bile acid receptor (Homo sapiens) (UniProt Q96RI1); assay: ATG_IR1_CIS: Attagene CIS-FACTORIAL HepG2 Assay for human Nuclear Receptor Subfamily 1 Group H Member 4 (NR1H4), IR1 submotif (AID 2282946); conditions: IR1 reporter transcription, actives raise or lower the signal
Sequence of Bile acid receptor (Homo sapiens) (Q96RI1 whole entry, looked up): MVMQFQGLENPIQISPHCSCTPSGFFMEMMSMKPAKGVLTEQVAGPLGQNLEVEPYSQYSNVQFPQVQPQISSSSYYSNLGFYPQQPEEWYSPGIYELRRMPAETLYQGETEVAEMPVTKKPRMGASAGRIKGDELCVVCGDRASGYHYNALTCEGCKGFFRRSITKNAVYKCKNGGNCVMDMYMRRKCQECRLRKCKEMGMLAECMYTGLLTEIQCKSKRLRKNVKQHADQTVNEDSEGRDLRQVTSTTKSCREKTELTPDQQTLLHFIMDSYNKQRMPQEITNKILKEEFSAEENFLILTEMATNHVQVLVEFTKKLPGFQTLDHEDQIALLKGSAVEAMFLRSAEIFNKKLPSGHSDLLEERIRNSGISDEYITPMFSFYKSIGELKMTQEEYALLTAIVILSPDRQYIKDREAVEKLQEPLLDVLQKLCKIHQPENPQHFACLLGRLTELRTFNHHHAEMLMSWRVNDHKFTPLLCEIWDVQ
Procedure, shortened: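 Readout: reporter transcript levels by RT-PCR with fluorescent capillary electrophoresis, from HepG2 cells transiently transfected with multiplexed cis-regulated reporters and dosed 24 h. Gain- or loss-of-signal fitted versus DMSO negative control.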

[10] = ATG_GRE_CIS: Attagene CIS-FACTORIAL HepG2 Assay for human Glucocorticoid Response Elements (GRE) (AID 2282947); conditions: HepG2 GRE cis-reporter, Attagene multiplex mRNA; actives raise or lower the signal
Procedure, shortened: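 HepG2, transient cis-reporter transfection, 24 h. Reporter mRNA: RT-PCR then CE, fluorescence. Fit both directions vs DMSO.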

[11] = ATG_ISRE_CIS: Attagene CIS-FACTORIAL HepG2 Assay for human Interferon Regulatory Factor 1 (IRF1) binding to an Interferon-Stimulated Response Element (ISRE) (AID 2282948); conditions: HepG2 ISRE cis-reporter (Attagene), mRNA transcription readout; actives raise or lower the signal
Procedure, shortened: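 Multiplexed mRNA reporter readout in human liver HepG2 cells: cis-element-driven reporters transfected, compound added for 24 h, transcripts amplified, fluorescently labelled and sized by capillary electrophoresis; curve fitting bidirectional against DMSO.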

[12] = ATG_M_32_CIS: Attagene CIS-FACTORIAL HepG2 Assay for M32 Transcription Factor (Internal Marker) (AID 2282949); conditions: HepG2 Attagene cis-factorial M32 reporter, mRNA; actives raise or lower the signal;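 note: background control marker of the multiplexed CIS panel rather than a real target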
Procedure, shortened: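 Using DMSO as baseline, bidirectional curve fits were applied to reporter mRNA signals. These came from transiently transfected HepG2 cells exposed for 24 h, with RNA analysed by RT-PCR, FAM primer extension, HpaI digestion and CE.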

[13] = target: Hepatocyte nuclear factor 6 (Homo sapiens) (UniProt Q9UBC0); assay: ATG_HNF6_CIS: Attagene CIS-FACTORIAL HepG2 Assay for human Hepatocyte Nuclear Factor 6 (HNF6) (AID 2282952); conditions: HepG2 Attagene cis-factorial HNF6 reporter transcription; actives raise or lower the signal
Sequence of Hepatocyte nuclear factor 6 (Homo sapiens) (Q9UBC0 whole entry, looked up, the tested form may be a part): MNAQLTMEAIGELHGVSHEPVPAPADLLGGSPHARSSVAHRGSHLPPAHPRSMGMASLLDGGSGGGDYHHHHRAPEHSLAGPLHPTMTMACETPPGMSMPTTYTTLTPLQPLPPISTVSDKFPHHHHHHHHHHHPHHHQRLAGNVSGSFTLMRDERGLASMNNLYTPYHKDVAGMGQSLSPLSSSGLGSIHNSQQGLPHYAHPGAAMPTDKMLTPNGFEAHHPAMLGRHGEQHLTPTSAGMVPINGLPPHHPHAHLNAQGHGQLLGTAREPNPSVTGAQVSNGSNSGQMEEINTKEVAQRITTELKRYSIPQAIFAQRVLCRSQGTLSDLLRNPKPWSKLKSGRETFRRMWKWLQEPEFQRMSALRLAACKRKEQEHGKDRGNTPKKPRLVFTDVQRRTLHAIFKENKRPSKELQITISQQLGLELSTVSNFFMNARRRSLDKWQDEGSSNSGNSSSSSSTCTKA
Procedure, shortened: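 Using cis-element reporters in HepG2 liver cells, the assay tracks endogenous factor-driven transcription 24 h post-dosing. Signal comes from 6-FAM-labelled, HpaI-digested RT-PCR fragments, with gain or loss scored against DMSO.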

[14] = ATG_MRE_CIS: Attagene CIS-FACTORIAL HepG2 Assay for human Metal Responsive Element (MRE) (AID 2282954); conditions: HepG2 MRE cis-reporter transcription, Attagene multiplex; actives raise or lower the signal
Procedure, shortened: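 Readout: capillary electrophoresis of 6-FAM-labelled, HpaI-digested RT-PCR reporter products. System: HepG2 cells carrying transient multiplexed cis reporters, dosed 24 h. Analysis: bidirectional fit, DMSO baseline.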

[15] = ATG_M_61_CIS: Attagene CIS-FACTORIAL HepG2 Assay for M61 Transcription Factor (Internal Marker) (AID 2282937); conditions: HepG2 Attagene CIS-FACTORIAL M61 internal marker reporter; actives raise or lower the signal
Procedure, shortened: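 HepG2 cells transiently transfected with multiplexed cis-promoter reporter units reporting endogenous transcription factor activity, measured 24 h after dosing. Reporter mRNA quantified by RT-PCR and capillary electrophoresis; bidirectional fit against DMSO baseline.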

[16] = ATG_M_06_CIS: Attagene CIS-FACTORIAL HepG2 Assay for M06 Transcription Factor (Internal Marker) (AID 2282950); conditions: HepG2 Attagene CIS-FACTORIAL M06 internal marker reporter; actives raise or lower the signal
Procedure, shortened: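 Cells (HepG2, transiently carrying cis-driven reporter units) receive chemical for 24 h before RNA isolation. Reporter cDNA is PCR-amplified, FAM-labelled by primer extension, HpaI-digested and sized on a capillary analyser.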

[17] = target: Hypoxia-inducible factor 1-alpha (Homo sapiens) (UniProt Q16665); assay: ATG_HIF1a_CIS: Attagene CIS-FACTORIAL HepG2 Assay for human Hypoxia Inducible Factor 1 (HIF1A) (AID 2282951); conditions: HepG2 Attagene cis-factorial HIF1a reporter transcription; actives raise or lower the signal
Sequence of Hypoxia-inducible factor 1-alpha (Homo sapiens) (Q16665 whole entry, looked up): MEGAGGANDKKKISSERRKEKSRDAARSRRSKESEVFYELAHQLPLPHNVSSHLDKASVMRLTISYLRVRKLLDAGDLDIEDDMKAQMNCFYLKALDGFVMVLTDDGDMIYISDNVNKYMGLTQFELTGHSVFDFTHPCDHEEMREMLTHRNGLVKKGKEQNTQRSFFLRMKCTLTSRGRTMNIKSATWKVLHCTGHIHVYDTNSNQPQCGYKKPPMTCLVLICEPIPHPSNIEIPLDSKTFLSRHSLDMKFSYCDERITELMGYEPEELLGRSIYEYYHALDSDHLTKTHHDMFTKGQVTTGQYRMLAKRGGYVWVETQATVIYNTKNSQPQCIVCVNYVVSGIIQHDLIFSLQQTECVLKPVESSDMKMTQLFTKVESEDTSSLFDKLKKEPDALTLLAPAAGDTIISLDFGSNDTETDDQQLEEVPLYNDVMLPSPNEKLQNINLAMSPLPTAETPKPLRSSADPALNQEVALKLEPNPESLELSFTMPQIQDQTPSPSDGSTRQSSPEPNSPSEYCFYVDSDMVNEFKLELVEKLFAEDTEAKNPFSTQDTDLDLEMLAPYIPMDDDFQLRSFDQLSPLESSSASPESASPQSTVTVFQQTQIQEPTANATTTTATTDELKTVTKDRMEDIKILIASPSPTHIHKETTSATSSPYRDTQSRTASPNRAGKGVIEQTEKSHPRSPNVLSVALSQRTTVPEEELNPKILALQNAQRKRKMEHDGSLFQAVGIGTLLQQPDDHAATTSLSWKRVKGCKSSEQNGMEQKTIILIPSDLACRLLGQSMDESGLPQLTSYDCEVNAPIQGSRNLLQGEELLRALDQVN
Procedure, shortened: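 HepG2 cells transiently transfected with multiple cis-regulated reporter transcription units measure endogenous transcription factor activity. After 24 h exposure, reporter mRNA is quantified by RT-PCR with 6-FAM labelling, HpaI digestion and capillary electrophoresis. Bidirectional fitting against DMSO.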

[18] = target: Heat shock factor protein 1 (Homo sapiens) (UniProt Q00613); assay: ATG_HSE_CIS: Attagene CIS-FACTORIAL HepG2 Assay for human Heat Shock Transcription Factor 1 (HSE) (AID 2282953); conditions: HepG2 HSE cis-reporter, Attagene RNA transcription; actives raise or lower the signal
Sequence of Heat shock factor protein 1 (Homo sapiens) (Q00613 whole entry, looked up): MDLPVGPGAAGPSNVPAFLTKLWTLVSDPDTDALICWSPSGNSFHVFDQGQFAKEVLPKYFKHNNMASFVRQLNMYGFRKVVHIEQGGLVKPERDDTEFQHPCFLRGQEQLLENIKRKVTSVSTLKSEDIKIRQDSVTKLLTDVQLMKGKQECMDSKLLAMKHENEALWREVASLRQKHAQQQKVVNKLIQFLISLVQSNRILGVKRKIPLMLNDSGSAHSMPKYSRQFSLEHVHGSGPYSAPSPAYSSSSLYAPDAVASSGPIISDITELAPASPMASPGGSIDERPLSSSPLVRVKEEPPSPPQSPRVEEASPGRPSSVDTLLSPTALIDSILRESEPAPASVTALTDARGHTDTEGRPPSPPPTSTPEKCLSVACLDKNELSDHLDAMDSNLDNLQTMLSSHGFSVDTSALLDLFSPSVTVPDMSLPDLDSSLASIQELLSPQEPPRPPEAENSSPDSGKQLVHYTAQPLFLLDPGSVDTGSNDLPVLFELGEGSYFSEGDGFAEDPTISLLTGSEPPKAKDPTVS
Procedure, shortened: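 Liver-derived HepG2 cells carry transiently introduced multiple reporter units governed by cis promoters. Reporter RNA measured 24 h post-dose through reverse transcription, PCR amplification, fluorescent labelling and capillary electrophoresis, normalised to DMSO.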

[19] = ATG_E_Box_CIS: Attagene CIS-FACTORIAL HepG2 Assay for human Enhancer Box (E-box) (AID 2282936); conditions: HepG2 E-box cis-reporter transcription, actives raise or lower the signal
Procedure, shortened: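 Measured 24 h post-dosing in HepG2 cells transfected with multiple cis-regulated reporter units, signal being reporter mRNA induction detected by fluorescent RT-PCR with capillary electrophoresis; gain or loss fitted against DMSO.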

Measured: AC50

FC(F)(F)C(F)(F)C(F)(F)C(F)(F)C(F)(F)C(F)(F)CCS
active: [3] 26.4 µM
not listed: [15] | [16] | [17] | [18] | [19]
inactive: all other assays above

C1COCCN1
not listed: [9] | [10] | [19]
inactive: all other assays above

CO[Si](OC)(c1ccccc1)c1ccccc1
active: [3] 72.8 µM
not listed: [16] | [17]
inactive: all other assays above

FC(F)(F)C(F)(F)C(F)(F)C(F)(F)C(F)(F)C(F)(F)C(F)(F)C(F)(F)F
not listed: [16] | [17] | [19]
inactive: all other assays above

FC(F)(F)C(F)(F)C(F)(F)C(F)(F)C(F)(F)CCI
active: [3] 51.2 µM
not listed: [18] | [19]
inactive: all other assays above

CCCCCCCCC(F)(F)C(F)(F)C(F)(F)C(F)(F)C(F)(F)C(F)(F)F
not listed: [15] | [17]
inactive: all other assays above

COC(=O)CCC(F)(F)C(F)(F)C(F)(F)C(F)(F)F
active: [3] 6.98 µM
not listed: [17] | [18] | [19]
inactive: all other assays above

CC(=O)Nc1ccc(N=Nc2cc(C)ccc2O)cc1
active: [14] 27.6 µM
not listed: [15] | [16] | [17] | [18] | [19]
inactive: all other assays above

FC(F)(F)C(F)(F)C(F)(F)CI
not listed: [15] | [16] | [17] | [18] | [19]
inactive: all other assays above
